# IDE act: human IDE activators in live cells, primary screen, fluorescence polarization, HEK cells, FAbeta-B substrate | Insulin-degrading enzyme (Homo sapiens), P14735 | FAbeta-B cleavage; 0% vehicle, 100% cell-free pure enzyme wells | activation, % at 5.96 µM | actives 0.073% (n = 340,000) | AID 493087, 2011;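 active = activation above the mean of all tested compounds plus 3 SD, set per screening campaign, cut at about 17% in these data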
# ANO1 block: TMEM16A chloride channel inhibitors, primary screen, cell-based, HTS. Anoctamin-1 (Mus musculus), Q8BHY3. HEK293 TMEM16A/YFP iodide influx fluorescence, ionomycin. normalized B-score (activity score, 25-100; higher = stronger inhibition) at 10 µM. actives 1.2% (n = 310,000). AID 588511, 2011;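 active = ratio plate-corrected score three or more library SD toward inhibition, starting fluorescence score within five deviations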;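 note: score derived from kinetic fluorescence span divided by baseline fluorescence per well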
# CHT allo act: CHT positive allosteric modulators, primary screen, cell-based, membrane potential dye, choline EC20; High affinity choline transporter 1 (Homo sapiens), Q9GZV3; B-score at 10 µM; CHT-expressing cells; hits give high values; LV-AA mutant CHT in HEK293 cells; actives 0.49% (n = 310,000);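 active = initial fluorescence not abnormally high and integrated response B-score, plate-corrected, over 3 SD above library mean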
# Target sequence (Q9GZV3 whole entry, looked up): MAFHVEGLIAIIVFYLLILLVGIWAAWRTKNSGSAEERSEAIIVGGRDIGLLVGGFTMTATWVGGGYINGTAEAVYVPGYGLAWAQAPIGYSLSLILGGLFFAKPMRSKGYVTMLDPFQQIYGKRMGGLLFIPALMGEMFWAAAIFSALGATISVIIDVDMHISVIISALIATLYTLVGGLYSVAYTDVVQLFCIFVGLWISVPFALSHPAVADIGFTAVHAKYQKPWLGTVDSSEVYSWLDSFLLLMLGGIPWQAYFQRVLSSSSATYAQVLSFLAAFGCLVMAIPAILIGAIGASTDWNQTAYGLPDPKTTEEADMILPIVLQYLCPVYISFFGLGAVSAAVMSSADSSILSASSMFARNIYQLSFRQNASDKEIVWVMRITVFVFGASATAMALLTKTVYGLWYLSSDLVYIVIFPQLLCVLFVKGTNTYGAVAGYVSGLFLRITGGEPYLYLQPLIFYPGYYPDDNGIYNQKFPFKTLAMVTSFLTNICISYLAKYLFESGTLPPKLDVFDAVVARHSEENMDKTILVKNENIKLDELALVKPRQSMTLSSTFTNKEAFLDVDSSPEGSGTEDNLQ
# TMEM16A act: TMEM16A chloride channel activators or potentiators, primary screen, cell-based, HTS; HEK293 TMEM16A/YFP-H148Q/I152L, iodide quench fluorescence; hits give low values; B-score at 10 µM; actives 0.3% (n = 340,000); Anoctamin-1 (Mus musculus), Q8BHY3;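 active = fluorescence-ratio B-score plate-corrected deviation score at least 3 library SD below zero, with starting fluorescence score within 5 deviations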;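 note: channel opened by trigger with iodide after compound preincubation; score built on the fluorescence ratio of max minus min over baseline; more negative score means more quench and so TMEM16A activation or potentiation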
# IDE cell inh: human IDE inhibitors in live cells, primary screen, fluorescence polarization, HEK cells, FAbetaB substrate. inhibition, % at 5.59 µM. FAbetaB cleavage. actives 0.41% (n = 320,000). Insulin-degrading enzyme (Homo sapiens), P14735. AID 434962, 2010;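 active = percent inhibition above the average of all tested compounds plus 3 SD, set per screening campaign, cut at about 16% in these data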;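 note: IDE supplied by intact live HEK cells; FP after avidin binding of uncleaved biotin substrate so inhibition keeps polarization high; 0% = DMSO wells and 100% = 60 µM reference IDE inhibitor Ii1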
# CHT block: inhibitors of human choline transporter CHT; CHT-expressing cells, membrane potential dye, choline response; hits give low values; B-score at 10 µM; actives 0.86% (n = 310,000);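 active = B-score over 3 SD under the library average, and starting fluorescence ratio not unusually high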;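 note: choline stimulus applied at its EC90 after an EC20 pre-addition; B-score computed on integrated fluorescence ratio after choline addition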
# IDE cell inh cf: human IDE inhibitors in live cells, confirmation, fluorescence polarization, HEK cells, FAbetaB substrate. actives 51% (n = 1,200). shares compounds with IDE cell inh. inhibition, % at 5.59 µM. FAbetaB cleavage;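 active = mean inhibition across triplicate wells above the cutoff set by the earlier primary insulin-degrading enzyme screen, cut at about 16% in these data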;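 note: 0% = DMSO wells and 100% = 60 µM reference IDE inhibitor Ii1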
# HEK293 tox: cytotoxicity in HEK cells, cytotoxicity control for IDE inhibitor project, cell-based, luminescence; shares compounds with IDE cell inh; HEK293 cytotoxicity, ATP luminescence; inhibition, % at 5.59 µM; actives 28% (n = 1,200); in the data active = inhibition above about 22%;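 note: 0% = vehicle wells and 100% = reference cytotoxic drug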
# The depositor's hits bear a star; i = inactive; . = not tested or not shown; ! = not confirmed by another sample. Most compounds without a hit are left out; they make up all but 2.7% or so of the library.
SMILES,IDE act,ANO1 block,CHT allo act,TMEM16A act,IDE cell inh,CHT block,IDE cell inh cf,HEK293 tox
CCOC(=O)N1CCN(c2nc(-c3ccc(F)cc3)cs2)CC1,-6.9,i,i,i,16.8*,i,.,.
COc1cc(/C=C2\SC(N)=NC2=O)cc(Cl)c1O,-42.0,i,i,i,25.6*,i,46.6*,12.2
CC(OC(=O)/C(C#N)=C/c1ccc(N(C)C)cc1)C(=O)N(C)Cc1ccccc1 (configuration not stated),-31.5,i,i,-10.1*,29.6*,i,36.6*,17.6
Cc1ccc(S(=O)(=O)N2CCN(CCOc3cccc(C)c3)CC2)cc1,1.9,.,.,i,-3.7,.,.,.
CC1CCN(c2ccc3c(c2)S(=O)(=O)c2cccc(C(=O)NC4CC4)c2C3=O)CC1,-7.1,.,.,i,18.2*,.,18.9*,16.3
Cc1ccc(S(=O)(=O)N2CCCN(C(=O)c3cc4ccccc4[nH]3)CC2)cc1,-15.8,i,i,i,16.4*,i,5.2,9.2
CN(C)S(=O)(=O)N1CCN(CC(O)COc2ccc(-c3ccccc3)cc2)CC1 (configuration not stated),-17.9,i,i,i,17.5*,i,5.7,16.1
Cc1ccc(CNC(=O)CSCc2ccccc2)cc1,3.7,i,i,i,-0.7,i,.,.
CCCOc1ccc(C(=O)CCC(=O)OCC(=O)Nc2cccc(S(N)(=O)=O)c2)cc1,-3.8,.,.,i,.,.,.,.
Clc1nc(Nc2ccc(N3CCOCC3)cc2)c2ccccc2n1,-0.6,i,i,i,-1.3,i,.,.
Cc1cccc(C)c1OC(=O)c1ccccc1,3.7,.,.,i,.,.,.,.
COc1nc(Nc2nc3ccccc3c(=O)[nH]2)nc2ccc(C)cc12,9.6,i,i,i,2.6,i,.,.
O=C(CSc1nnc(-c2ccccc2)c2ccccc12)NCC1CCCO1 (configuration not stated),7.6,i,i,-6.82*,1.4,i,.,.
O=C1N/C(=N\S(=O)(=O)c2ccccc2)S/C1=C\c1cc([N+](=O)[O-])ccc1O,-40.7,i,i,i,49.9*,i,70.3*,13.1
Cn1c(C(=O)O)c(CC(=O)Nc2ccccc2F)c2ccccc21,3.2,i,i,i,-1.4,i,.,.
O=C(COc1ccccc1[N+](=O)[O-])NCCCN1CCCC1=O,3.6,.,.,i,-2.3,.,.,.
COC(=O)c1sc(N2C(=O)C(O)=C(C(=O)c3ccc(C)o3)C2c2ccco2)nc1C (configuration not stated),0.7,i,i,i,1.7,i,.,.
Cc1ccc(S(=O)(=O)N2CCOCC2)cc1NC(=O)COC(=O)CNC(=O)c1ccc(Oc2ccccc2)cc1,-12.4,i,i,i,16.7*,i,6.0,12.6
COC(=O)C1=C(C)NC(=O)/C1=C\c1cc(C)n(-c2ccccc2C)c1C,1.5,i,i,i,-0.2,i,.,.
O=C(O)CC(NC(=O)CCc1ccccc1)c1ccc(Cl)cc1 (configuration not stated),-0.4,i,i,i,0.3,i,.,.
O=C(Cn1cc([N+](=O)[O-])ccc1=O)NCC(=O)Nc1ccc(F)c(F)c1F,5.8,.,.,i,4.9,.,.,.
CCCCCN(C(=O)CCC(=O)OC(C)C(=O)c1ccc(CC)cc1)c1c(N)n(CCCC)c(=O)[nH]c1=O (configuration not stated),7.2,.,.,i,.,.,.,.
CCCSc1nnc(N2C(=O)C(O)=C(C(=O)c3ccco3)C2c2ccccc2F)s1 (configuration not stated),-2.1,i,i,-4.77*,11.8,i,.,.
Cc1ccc2nc(-c3ccc(SCC(=O)N4CCc5ccccc54)nc3)[nH]c2c1,-24.2,i,i,i,26.4*,i,10.1,13.2
CC(=O)c1cccc(NC(=O)C2C(c3ccccc3)C2(Cl)Cl)c1 (configuration not stated),-8.6,i,i,i,1.9,i,.,.
SMILES,IDE act,ANO1 block,CHT allo act,TMEM16A act,IDE cell inh,CHT block,IDE cell inh cf,HEK293 tox
CC(=O)c1c(C)[nH]c(C(=O)CSc2ncnc3sc(-c4ccccc4)cc23)c1C,-8.8,25*,i,i,6.4,i,.,.
CCOc1ccc(C(C)NC(=O)c2cc(=O)[nH]c3ccccc23)cc1OCC (configuration not stated),2.9,i,i,i,-3.7,i,.,.
CCc1ccc(NC(=O)COC(=O)CC2CCCC2)cc1,4.5,.,.,i,-0.9,.,.,.
COc1ccc(OC)c(C(c2nnnn2CCc2ccccc2)N2CCN(c3ccccc3)CC2)c1 (configuration not stated),5.0,i,i,-8.48*,4.9,i,.,.
CCCn1c(Nc2nc3ccccc3n2C)nc2ccccc21,-29.3,i,i,i,32.5*,i,24.4*,7.9
COc1cccc(OCC(O)CNC2CCCC2)c1 (configuration not stated),2.8,i,i,i,3.5,i,.,.
COc1cc(/C=C(\C#N)c2nc3ccccc3n2C)cc(OC)c1O,-175.0,i,i,i,165.6*,i,26.3*,2.0
CS(=O)(=O)c1ccc(C(=O)NCC2(N3CCCCC3)CCCCC2)cc1,0.4,i,i,i,16.2*,i,5.6,10.1
CN(C(=O)COC(=O)c1ccc(Cl)s1)C1(C#N)CCCCC1,3.1,.,.,i,.,.,.,.
O=C(NNC1=Nc2cccc3cccc1c23)c1ccccc1Br,-8.9,i,i,i,16.4*,i,5.0,18.7
CCC1(C)Cc2c(C#N)c(N)sc(=S)c2CO1 (configuration not stated),-0.8,i,i,-25.1*,4.7,i,.,.
Cc1cccc(N2CCN(CC(=O)Nc3ccc(S(=O)(=O)N4CCOCC4)cc3)CC2)c1C,-11.9,25*,i,i,19.0*,i,8.7,43.0*
CSc1ccc(-c2sc(Nc3cccc4ccccc34)n[n+]2-c2ccccc2)cc1,-1.7,i,i,i,4.6,i,.,.

# High-throughput results as filed in PubChem BioAssay.
